Experimental findings from article PMC10726135, “HNF4α isoforms regulate the circadian balance between carbohydrate and lipid metabolism in the liver” are described below.

Over roughly 18,000 sequences, “log2 normalized intensity” has its median near 0.39; the highest 2% begin near 6.6. Shown is part of a subset that was picked to be rich in the highest values.

The assay has as its target T1, HNF4alpha2 (COS-7 nuclear extract) (Homo sapiens, UniProt P41235 1-474).
T1 sequence: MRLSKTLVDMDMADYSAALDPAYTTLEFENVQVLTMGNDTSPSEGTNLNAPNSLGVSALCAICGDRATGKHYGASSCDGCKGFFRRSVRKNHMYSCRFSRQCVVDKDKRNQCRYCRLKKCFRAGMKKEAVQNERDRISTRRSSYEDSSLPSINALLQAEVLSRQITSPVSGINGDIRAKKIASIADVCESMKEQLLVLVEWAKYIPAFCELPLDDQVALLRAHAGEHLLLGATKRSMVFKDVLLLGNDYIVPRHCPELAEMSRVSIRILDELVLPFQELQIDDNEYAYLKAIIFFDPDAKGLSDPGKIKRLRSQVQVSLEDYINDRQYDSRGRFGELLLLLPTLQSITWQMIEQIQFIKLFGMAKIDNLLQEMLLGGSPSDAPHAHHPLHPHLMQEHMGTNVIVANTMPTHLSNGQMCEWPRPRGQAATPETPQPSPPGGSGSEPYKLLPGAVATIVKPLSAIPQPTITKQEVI
Put plainly: protein-binding microarray; COS-7 nuclear extract on double-stranded Agilent 4x180k PBM; binding buffer, salt, pH and temperature not given in the material; high values mean tight binding. As to conditions: chain copies: 2; label: 3' end of strand 1 on the slide; dsDNA, one strand shown. The method, boiled down: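 The binding signal is Agilent software's gProcessedSignal after background correction and normalization. Arrays were a custom Agilent SurePrint G3 4x180k design of double-stranded ~60-nt oligonucleotides with ~44,000 test sequences in quadruplicate, probed with nuclear extracts of COS-7 cells transiently expressing a human HNF4α isoform. Scans were made at 2-µm resolution on an Agilent G2565CA scanner.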
For the sequence “AATGGGCAAAGGTCACAAGAGGTGCTGTGTGCCTAGGGAGATTAGAGTATCGGTCGA”, the binding signal is 4.69 log2 normalized intensity.

Consider “CCCAGGTCCAGCCTTTGGGCAGGGGCATCCGCCTAGGGAGATTAGAGTATCGGTCGA”, for which the binding signal is -0.72 log2 normalized intensity.

As for “TCATCGCACCGGCAGGGGAGAACTTCCTCCGCCTAGGGAGATTAGAGTATCGGTCGA”, the binding signal worked out at -0.988 log2 normalized intensity.

Take “CAAGAGTGACCTTTGCTCCAGTTCCCAATAGCCTAGGGAGATTAGAGTATCGGTCGA”: the binding signal was 6 log2 normalized intensity.

As for “ACTCCTTTGCTTATCTGATAAGTCCATACCGCCTAGGGAGATTAGAGTATCGGTCGA”, the binding signal was 1.53 log2 normalized intensity.

With “TAGCTTTAGCCGGACTTTGTCCTTTGATTTGCCTAGGGAGATTAGAGTATCGGTCGA”, the binding signal amounted to 6.43 log2 normalized intensity.

Regarding “GTACCTTGACCTTCTCTGTTAACCCTTTGCGCCTAGGGAGATTAGAGTATCGGTCGA”, the binding signal was 3.76 log2 normalized intensity.

“TACCTTTCCTGCATTAACATCAACATGGACGCCTAGGGAGATTAGAGTATCGGTCGA”: the binding signal was 2.1 log2 normalized intensity.

As for “CACTCTGGTGCCCTCTGAGTGTTTGACCTTGCCTAGGGAGATTAGAGTATCGGTCGA”, the binding signal was 5.15 log2 normalized intensity.

Consider “GACAGGATATTTTGAGGGCTCAAAGGTTACGCCTAGGGAGATTAGAGTATCGGTCGA”, for which the binding signal came out at 5.37 log2 normalized intensity.

“TTGGCTCTTATGTCCCTCCTGACCTTTGGAGCCTAGGGAGATTAGAGTATCGGTCGA”: the binding signal was found to be 8.6 log2 normalized intensity.

Turning to “AAGGTTGGTCTTAGGACCACATGAGTAAACGCCTAGGGAGATTAGAGTATCGGTCGA”, the binding signal is -0.756 log2 normalized intensity.

Turning to “TGACCTTGCAGTGGCAAGGCAAAAGAGACAGCCTAGGGAGATTAGAGTATCGGTCGA”, the binding signal was 1.17 log2 normalized intensity.

Take “AAGAAGAGCTCAGTCACAGCAGTGGACTTTGCCTAGGGAGATTAGAGTATCGGTCGA”: the binding signal was determined as 6.61 log2 normalized intensity.

On to “ACCCCACGGACTTAAATTGTGCTGTGTCAGGCCTAGGGAGATTAGAGTATCGGTCGA”, for which the binding signal worked out at 1.49 log2 normalized intensity.

For the sequence “CTTTTTGACCTTGCAGTGGCAAGGCAAAAGGCCTAGGGAGATTAGAGTATCGGTCGA”, the binding signal worked out at 1.56 log2 normalized intensity.

As to “AGCGGCCTTCCCCTTTTTCTGTAAAGCTTTGCCTAGGGAGATTAGAGTATCGGTCGA”, the binding signal was determined as 1.21 log2 normalized intensity.

As for “AAGAGCTGAGGAAGTGCTGACCTTTGGTCTGCCTAGGGAGATTAGAGTATCGGTCGA”, the binding signal was found to be 7.29 log2 normalized intensity.

“AGCAGGCAGAGGTCAATGTCCACACCCCAGGCCTAGGGAGATTAGAGTATCGGTCGA”: the binding signal is 4.6 log2 normalized intensity.

Regarding “GTGAACTTTGCCCTCTCTTTCTGGAACCTAGCCTAGGGAGATTAGAGTATCGGTCGA”, the binding signal amounted to 5.08 log2 normalized intensity.

Regarding “GAGGTTCCTGGAACTCTGACCTTTGCCCCCGCCTAGGGAGATTAGAGTATCGGTCGA”, the binding signal came out at 10.5 log2 normalized intensity.

With “TGCCTTTGATCAGGGACCTTTGTTCCTTTAGCCTAGGGAGATTAGAGTATCGGTCGA”, the binding signal was 4.43 log2 normalized intensity.

Take “GGACTTCGAATGGTATGCTAGAGTACTTGGGCCTAGGGAGATTAGAGTATCGGTCGA”: the binding signal stood at 1.23 log2 normalized intensity.

“TTGTTTAGGTACAAAGTCCATTGGAAGCCAGCCTAGGGAGATTAGAGTATCGGTCGA”: the binding signal worked out at 5.82 log2 normalized intensity.

“ACCCTGAATGTGTGCTGGCCTGGTTCCTTCGCCTAGGGAGATTAGAGTATCGGTCGA”: the binding signal was determined as 0.887 log2 normalized intensity.

For the sequence “TCAGATGAGACTTTGGACTTTTGAACTAAGGCCTAGGGAGATTAGAGTATCGGTCGA”, the binding signal was 6.42 log2 normalized intensity.

As for “TTGAACCTTGGGTCTGTAATCTCACAACTCGCCTAGGGAGATTAGAGTATCGGTCGA”, the binding signal was determined as 1.47 log2 normalized intensity.

For “GGATTTTTTCTTGGACTTTGGTCATCCTTTGCCTAGGGAGATTAGAGTATCGGTCGA”, the binding signal was found to be 6.83 log2 normalized intensity.

Consider “GACTCCAGTGATCTTATCGCCTAGTACTCCGCCTAGGGAGATTAGAGTATCGGTCGA”, for which the binding signal worked out at -0.841 log2 normalized intensity.

As for “GGTCAGAAAAAGCTGACGCCCCACCCCCTCGCCTAGGGAGATTAGAGTATCGGTCGA”, the binding signal was determined as 5.94 log2 normalized intensity.

In the case of “TCAGCCCACAGGTCAATCCAGGTTGCTGCCGCCTAGGGAGATTAGAGTATCGGTCGA”, the binding signal is -0.646 log2 normalized intensity.

On to “GTCTGACCAACCTGTCCAAAGGTCATCTGTGCCTAGGGAGATTAGAGTATCGGTCGA”, for which the binding signal worked out at 7.04 log2 normalized intensity.

In the case of “TGCAGCCCTGCCACTCTTTTTTAGACTTTGGCCTAGGGAGATTAGAGTATCGGTCGA”, the binding signal worked out at 3.72 log2 normalized intensity.

For the sequence “ATGCCGGCGTGACCCCCACTGCCTGCCTGCGCCTAGGGAGATTAGAGTATCGGTCGA”, the binding signal was 3.81 log2 normalized intensity.

With “GCCCTTTGCCCTTTGCCCAACCCTCTCCCAGCCTAGGGAGATTAGAGTATCGGTCGA”, the binding signal was determined as 5.55 log2 normalized intensity.

With “GGTGAGGGTTACAGGTGGACAAACAGGCTGGCCTAGGGAGATTAGAGTATCGGTCGA”, the binding signal was determined as -0.829 log2 normalized intensity.

“TAGCACTTTGGACCTCCACTTTGGAGGGGGGCCTAGGGAGATTAGAGTATCGGTCGA”: the binding signal was 1.7 log2 normalized intensity.

With “GTGGGTGCCAAACAAAAAGGGCAAAGGTCAGCCTAGGGAGATTAGAGTATCGGTCGA”, the binding signal came out at 8.12 log2 normalized intensity.

On to “AGGTACTAAGAGATTTGAATATGTACATGGGCCTAGGGAGATTAGAGTATCGGTCGA”, for which the binding signal was 1.38 log2 normalized intensity.

As for “ACCAAGGGTCATGCTGGTCTCCTTGCCCCAGCCTAGGGAGATTAGAGTATCGGTCGA”, the binding signal was found to be 1.74 log2 normalized intensity.

For “TTCCACTGACTTGCAACCTTTGCCCTGTTGGCCTAGGGAGATTAGAGTATCGGTCGA”, the binding signal amounted to 6.31 log2 normalized intensity.

In the case of “TCCTGATCTTTGACCTGGAGCATGACCCTTGCCTAGGGAGATTAGAGTATCGGTCGA”, the binding signal was 4.86 log2 normalized intensity.
